# Publication PMC5540273 (PLoS ONE, 2017)
# Columns and labels:
# Conditions in all cases: concentration: 1 μM, replicates: in singlicate; n = 1
# TNNI3K = tested on: TNNI3K
# TRKA = tested on: T1, TRKA
# T1 construct: gene NTRK1
# TRKB = tested on: TRKB
# TRKC = tested on: T2, TRKC
# T2 construct: gene NTRK3
# TRPM6 = tested on: TRPM6
# TSSK1B = tested on: TSSK1B
# TSSK3 = tested on: TSSK3
# TTK = tested on: TTK
# TXK = tested on: TXK
# [1] = tested on: TYK2(JH1domain-catalytic)
# 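Also: KINOMEscan kinase panel screen.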
Compound,%Inh (TNNI3K) [%],%Inh (TRKA) [%],%Inh (TRKB) [%],%Inh (TRKC) [%],%Inh (TRPM6) [%],%Inh (TSSK1B) [%],%Inh (TSSK3) [%],%Inh (TTK) [%],%Inh (TXK) [%],%Inh [1] [%]
O=C(Nc1n[nH]c2nc(-c3cccc(O)c3)ccc12)C1CC1 [SB-711805],0,4,19,24,3,0,0,14,0,18
Cc1ccc(Nc2ccnc(Nc3ccc(C)c(F)c3)n2)cc1O.Cl [GW582868],0,0,50,35,0,11,8,0,12,31
Nc1ncc(-c2cn[nH]c2)c2scc(-c3ccc4c(c3)CCN4C(=O)Cc3ccccc3)c12 [GSK2593067],0,96.8,63,70,16,3,20,1,30,10
COc1ccc(NC(=O)c2ccoc2)cc1-c1ccc(C(=O)NCC2CC2)cc1 [GW810437],1,15,26,21,0,0,32,0,0,61
CCNC(=O)/C=C/c1n[nH]c2cc(Sc3ccccc3C(=O)NC)ccc12,22,34,0,0,0,19,13,0,0,0
CSc1ccc(NC2=C(c3ccc(Cl)cc3)C(=O)NC2=O)cc1 [SB-317658],2,5,0,0,0,3,0,6,23,0
COc1ccc(C2=C(Nc3cccc(O)c3)C(=O)NC2=O)cc1 [SB-390766],27,0,41,51,30,8,12,0,8,25
Cc1ccc(-c2ccc3occ(-c4ccc(S(C)=O)cc4)c3c2)nn1 (stereo not drawn),0,0,0,11,0,0,0,8,2,1
Cc1ccc(O)cc1Nc1ccnc2cc(-c3ccc(CN4CCCCC4)o3)ccc12 [GW557777],20,42,0,0,0,0,0,0,98.3,63
CN(C)CCNS(=O)(=O)c1ccc(-c2ccnc3[nH]ccc23)cc1 [GSK977620],3,93.4,63,54,0,58,15,50,91,46
Cc1cc(-c2c(-c3ccc(F)cc3)ncn2CCCN2CCOCC2)nc(N)n1 [SB-222517],0,0,0,0,15,0,0,48,14,0
CNc1nccc(-c2ccc3c(N)n[nH]c3c2)n1 [GSK2206003],0,52,23,3,0,0,21,37,11,46
O=C(O)C(F)(F)F.O=c1[nH]ccc2nc(N[C@@H]3CCNC3)nc(Nc3ccc4c(c3)S(=O)(=O)CC4)c12 [GSK2181306],11,100,92.8,84,38,69,96.5,85,26,90.8
CC(C)c1nc(-c2cccc(NS(=O)(=O)c3c(F)cccc3F)c2)c(-c2ccnc(Nc3ccc(N4CCOCC4)nc3)n2)s1.Cl [GSK1723980],52,61,0,14,27,0,19,61,92.7,45
O=C(Nc1n[nH]c2cc(-c3cccs3)ccc12)C1CC1 [SB-731284],0,3,0,3,39,0,7,10,0,28
Cc1ccccc1CC(=O)N1CCc2cc(-c3cn(C)c4ncnc(N)c34)ccc21 [GSK2603346],0,39,14,21,40,0,26,0,0,0
c1ccc(Oc2ccc(Nc3ccnc4cc(-c5ccc(CN6CCCCC6)o5)ccc34)cc2)nc1 [GW567143],1,98.7,18,27,42,6,19,28,0,16

Compound,%Inh (TNNI3K) [%],%Inh (TRKA) [%],%Inh (TRKB) [%],%Inh (TRKC) [%],%Inh (TRPM6) [%],%Inh (TSSK1B) [%],%Inh (TSSK3) [%],%Inh (TTK) [%],%Inh (TXK) [%],%Inh [1] [%]
CC(C)(C)c1ccc(C(=O)Nc2cn3cc(-n4ccnc4)ccc3n2)cc1,2,0,0,0,0,0,0,1,0,22
COC(=O)Nc1nc2ccc(Oc3ccc(NC(=O)Nc4cc(C(F)(F)F)ccc4F)cc3)cc2[nH]1.Cl [GW654607],92.4,100,94.8,98.9,26,100,6,17,0,8
Cn1cc(-c2ccc3c(c2)CCN3C(=O)Cc2cc(F)cc(C(F)(F)F)c2)c2c(N)ncnc21 [GSK2635225],47,49,49,69,36,0,15,26,0,0
CN(C)c1ncnc2nc[nH]c12 [SKF-31736],0,0,0,28,30,0,4,0,0,0
CCn1cnc2c(NCc3ccccc3)ncnc21 [SKF-96418],0,0,0,11,15,0,0,16,2,0
Nc1ncc(-c2ccc3nccc(-c4ccncc4)c3c2)cc1S(=O)(=O)N1CCCCC1 [GSK1693850],1,99,0,0,0,0,7,21,0,4
COc1cc(Nc2nccc(N3CCC(NS(=O)(=O)c4ccc(NC(C)=O)cc4)CC3)n2)cc(OC)c1OC [GSK1379825],40,100,27,15,0,12,25,1,51,75
Cc1cc(-c2ccnc(Nc3cccc(C#N)c3)n2)cc(C)c1O [GSK1440913],25,78,9,39,0,5,7,54,35,60
CN(c1ccc(NC(=O)N2CCN(CCCN3CCOCC3)CC2)cc1)c1ccnc(Nc2ccc(CS(C)(=O)=O)cc2)n1.Cl [GW830899],5,0,0,0,0,3,0,26,38,31
Cl.Cl.NCC(NC(=O)c1cc(-c2cccnc2)c(-c2ccnc3[nH]ccc23)s1)c1ccccc1 (stereo not drawn) [GSK1323434],26,31,40,48,34,14,19,4,0,28
O=C(Nc1c(F)cccc1F)c1cc(C(=O)c2ccccc2F)c[nH]1 [GSK1326180],0,27,0,12,0,0,24,6,0,0
COc1cccc2c(-c3ccncc3)c(-c3ccc(F)cc3)nn12 [GW468513],6,17,11,0,9,49,21,0,6,25
COc1ccc(C)c(Nc2ccnc(Nc3ccc(-c4cnc[nH]4)cc3)n2)c1.Cl [GW784041],100,0,0,0,0,10,0,15,15,44
Fc1cc(Cl)ccc1Nc1ccnc2cc(-c3ccc(CN4CCOCC4)o3)ccc12 [GW560109],7,42,41,35,35,21,3,21,86,18
CCOc1nccc(-c2c(-c3ccc(F)cc3)ncn2C2CCNCC2)n1 [SB-249175],4,47,21,18,18,0,34,0,10,45
NCCC(NC(=O)c1cc(Br)c(-c2ccnc3[nH]ccc23)s1)c1ccccc1.O=C(O)C(F)(F)F.O=C(O)C(F)(F)F (stereo not drawn) [GSK1307810],2,91.4,59,47,0,0,20,25,0,83
